Source: PubChem
USP17 block – inhibitors of human USP17 deubiquitinase; purified USP17, Ub-rhodamine cleavage fluorescence, 3 h; inhibition, % at 50 µM; 47,000 tested, 6.5% active; AID 1645855, 2021
USP8 block – inhibitors of human USP8 deubiquitinase; Ubiquitin carboxyl-terminal hydrolase 8 (Homo sapiens), P40818; inhibition, % at 20 µM; purified USP8, Ub-rhodamine cleavage fluorescence, 30 min; 47,000 tested, 4.2% active
Target sequence (P40818 whole entry, looked up): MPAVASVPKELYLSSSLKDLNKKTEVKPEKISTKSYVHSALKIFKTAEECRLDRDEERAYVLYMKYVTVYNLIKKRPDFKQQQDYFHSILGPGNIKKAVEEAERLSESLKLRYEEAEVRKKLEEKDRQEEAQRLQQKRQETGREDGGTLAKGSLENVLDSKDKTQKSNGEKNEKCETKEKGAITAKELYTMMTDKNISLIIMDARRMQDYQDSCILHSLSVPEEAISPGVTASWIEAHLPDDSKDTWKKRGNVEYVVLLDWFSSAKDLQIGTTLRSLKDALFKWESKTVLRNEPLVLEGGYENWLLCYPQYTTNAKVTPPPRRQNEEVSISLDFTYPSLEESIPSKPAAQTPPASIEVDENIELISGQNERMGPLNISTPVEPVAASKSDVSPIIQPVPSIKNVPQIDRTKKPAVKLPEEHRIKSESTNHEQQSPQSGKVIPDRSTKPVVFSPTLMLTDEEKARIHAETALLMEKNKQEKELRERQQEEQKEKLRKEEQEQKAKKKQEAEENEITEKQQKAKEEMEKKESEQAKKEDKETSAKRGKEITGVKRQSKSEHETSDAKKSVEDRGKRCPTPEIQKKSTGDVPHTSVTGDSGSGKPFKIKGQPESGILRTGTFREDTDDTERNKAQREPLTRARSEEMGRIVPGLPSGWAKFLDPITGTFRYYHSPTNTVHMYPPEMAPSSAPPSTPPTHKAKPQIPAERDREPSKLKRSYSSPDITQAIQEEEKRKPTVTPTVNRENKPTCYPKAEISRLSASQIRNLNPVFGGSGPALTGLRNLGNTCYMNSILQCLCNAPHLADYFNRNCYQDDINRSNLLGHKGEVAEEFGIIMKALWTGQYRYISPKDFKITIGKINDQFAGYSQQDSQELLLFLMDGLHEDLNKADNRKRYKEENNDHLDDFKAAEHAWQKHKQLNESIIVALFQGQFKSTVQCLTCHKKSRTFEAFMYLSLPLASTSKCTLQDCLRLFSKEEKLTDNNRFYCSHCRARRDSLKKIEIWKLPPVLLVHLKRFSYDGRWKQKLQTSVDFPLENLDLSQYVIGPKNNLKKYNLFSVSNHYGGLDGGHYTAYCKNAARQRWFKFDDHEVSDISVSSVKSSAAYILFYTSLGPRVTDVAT
OTUD3 inh – inhibitors of human OTUD3 deubiquitinase. inhibition, % at 25 µM. OTU domain-containing protein 3 (Homo sapiens), Q5T2D3. purified OTUD3, Ub-rhodamine fluorescence, 2 h. 47,000 tested, 0.7% active
USP28 block – inhibitors of human USP28 deubiquitinase; inhibition, % at 25 µM; purified USP28, Ub-rhodamine cleavage fluorescence, 30 min; 47,000 tested, 3% active; Ubiquitin carboxyl-terminal hydrolase 28 (Homo sapiens), Q96RU2; AID 1645857, 2021
USP30 inh – inhibitors of human USP30 deubiquitinase. purified USP30, Ub-rhodamine cleavage fluorescence. inhibition, % at 25 µM. 47,000 tested, 5.3% active. AID 1645860, 2021
* = called active by the depositor; . = no result shown. This is a sample that favours compounds with a hit; in the whole collection about 13% have one here. Rule as the data show it: active = inhibition above about 30%; inactive = the rest.

SMILES | USP17 block | USP8 block | OTUD3 inh | USP28 block | USP30 inh
COc1ccc(-n2c(=O)c3ccc(C(=O)NCCc4ccccc4)cc3n(CC(=O)NCCC3=CCCCC3)c2=O)cc1 | 40.5* | 8.0 | 29.3 | 7.1 | 4.5
CCc1nc(-c2cccc(NC(=O)C3CC(=O)N(c4ccc(C)c(C)c4)C3)c2)no1 (configuration not stated) | 59.8* | 39.4* | 26.9 | 27.1 | 60.2*
O=C(NCc1ccc2c(c1)OCO2)c1nnc(C(=O)Nc2ccc(F)cc2)s1 | 5.8 | 10.2 | 6.4 | 8.7 | 0.1
CC1CCN(S(=O)(=O)NCc2cccc(S(N)(=O)=O)c2)CC1 | 8.3 | -3.0 | 6.4 | . | .
O=C(CN1C(=O)c2ccccc2Sc2ccc(C(=O)N3CCCC3)cc21)NCc1ccco1 | -0.1 | -67.1 | -7.0 | -26.2 | -133.7
O=C(COc1ncnc2ccccc12)Nc1ccc(OCc2ccccc2)cc1 | 48.4* | 5.0 | -1.1 | . | .
Cc1ccccc1NC(=O)CSc1ncnc2c1sc1nc(-c3ccccc3)c3c(c12)CCC3 | -26.6 | -18.6 | -60.2 | -83.7 | -244.0
Clc1ccc(-c2cc3n(c2)CCc2cc4c(cc2-3)OCO4)cc1 | 29.9 | 70.3* | 0.1 | -0.4 | -154.4
CCc1noc(C2(NC(=O)C(CC)c3ccccc3)CCCCC2)n1 (configuration not stated) | -2.6 | 0.1 | 5.9 | 0.7 | 10.8
Cc1nc(CNC(=O)[C@H]2CCCN2C(=O)c2cccc(F)c2)cs1 | 5.7 | -13.2 | -1.4 | . | .
Cc1nnc(-c2cn(CC(=O)N3CCc4ccccc43)c3ccccc23)o1 | 29.3 | 13.3 | 2.9 | 0.7 | -7.3
O=C(c1ccncc1)N1CCC2(CC1)CC1(CO2)Nc2ccccc2-n2cccc21 (configuration not stated) | 38.1* | 71.0* | -9.2 | -1.2 | -79.3
O=c1[nH]cccc1NS(=O)(=O)c1ccc(F)cc1 | 85.7* | 92.8* | -8.5 | 4.7 | -33.1
CCc1ccc(C(CC(=O)Nc2ccc3c(c2)OCO3)NC(=O)C(F)(F)F)cc1 (configuration not stated) | 18.9 | 36.6* | 17.7 | 11.4 | 16.4
O=C(Nc1ccc(NC(=O)c2ccccc2O)cc1)Nc1ccc(OCc2ccccc2)cc1 | -18.6 | 91.3* | -60.5 | -115.0 | -479.4
Cc1ccccc1-c1cncc(C2CCN(C(=O)c3cn[nH]c3C)CC2)n1 | -9.7 | -5.7 | -0.8 | -8.2 | -15.2
O=C(c1cc(=O)nc2sc(N3CCCCCC3)nn12)N1CCCCCC1 | -17.3 | -163.7 | 1.8 | 2.7 | 9.4
O=C(c1cccnc1)N1CCCC(c2nn(CCOc3ccccc3)c3nccnc23)C1 (configuration not stated) | 9.4 | -13.4 | 13.7 | 15.9 | 16.0
O=C(Nc1ncc2c(n1)CC(c1ccco1)CC2=O)c1ccco1 (configuration not stated) | -18.5 | -5.3 | -0.6 | -6.0 | -54.4
O=C(Nc1ccc2c(c1)OCCO2)NC1CCCCC1 | 2.3 | 4.2 | -5.4 | 31.0* | -0.2
CCOC(=O)c1ccc(NC(=O)C[n+]2cc(-c3ccc(C)cc3)n3c2CCC3)cc1 | -1.5 | -33.9 | 8.8 | 20.0 | 31.9*
Cc1cc(C)c2cc(CN(CCN(C)C)C(=O)NC3CCCCC3)c(=O)[nH]c2c1 | -4.9 | -20.8 | -1.9 | 0.0 | -9.6
CCc1cccc(NC(=O)c2ccc(SCCN3CCOCC3)nc2)c1 | 2.0 | 3.4 | 3.4 | 17.3 | 15.4
O=C(OCC(=O)N1CCc2ccccc21)c1cc([N+](=O)[O-])ccc1NCCO | 60.3* | -4.8 | 7.7 | . | .
CC(=O)Nc1ccc(S(=O)(=O)N2CCCn3c(nc4ccccc43)C2)cc1 | -4.1 | -9.3 | 3.6 | 0.2 | -7.2
SMILES | USP17 block | USP8 block | OTUD3 inh | USP28 block | USP30 inh
O=C(Nc1ccc2c(c1)OCCO2)c1cc(CN2CCOCC2)on1 | . | 3.6 | -0.2 | 52.9* | 8.7
O=C(Nc1cc(F)c2nc(N3CCOCC3)ccc2c1)c1ccc(Br)o1 | 84.6* | 85.8* | -5.2 | 1.8 | -47.4
O=C(Nc1cccnc1Cl)c1cc(-c2ccco2)on1 | -3.1 | -21.9 | 0.8 | . | .
Cc1ccc(S(=O)(=O)[C@H]2CS(=O)(=O)C[C@@H]2N2CCC(C)CC2)cc1 | 1.5 | -6.4 | 0.1 | -0.4 | -10.8
N#Cc1ccc(C(=O)Nc2cnc(N3CCCCCC3)nc2)cc1 | 52.7* | -5.8 | 0.0 | . | .
Clc1ccccc1CSc1ncnc2c1oc1ccccc12 | 41.0* | 22.6 | 9.1 | 12.9 | 29.6
N#Cc1c(SCCO)nc(N2CCCC2)c2c1CCCC2 | 6.6 | 7.2 | -6.3 | 61.5* | 4.3
CC(O)(CS(=O)(=O)c1ccc(Cl)cc1)CS(=O)(=O)c1ccccc1Cl (configuration not stated) | -9.8 | -3.3 | -6.0 | -9.0 | -11.2
O=C(Cn1ncc2cc([N+](=O)[O-])ccc21)N1CCc2ccccc21 | -4.3 | 0.6 | -25.0 | -41.6 | -190.7
CCCCOc1ccc(C(=O)Nc2nonc2C)cc1 | -0.7 | 1.5 | -3.5 | 9.3 | 0.0
O=C1N[C@H](Cc2c[nH]c3ccccc23)C(=O)N[C@H]1Cc1c[nH]c2ccccc12 | 21.9 | 0.4 | 10.4 | 12.3 | 35.7*
CC(NC(=O)COCc1cc(-c2ccc(F)cc2)on1)c1ccccc1 (configuration not stated) | 0.5 | 12.3 | 2.1 | 12.9 | 14.7
CCOc1ccc(NC(=O)CSc2nnc(-c3ccccn3)n2Cc2ccco2)cc1 | -33.2 | -168.0 | -9.7 | -9.1 | -38.2
CCOc1ccc(-n2nnnc2-c2ccccn2)cc1 | 5.3 | -0.7 | 16.6 | 10.3 | 30.6*
O=C(Nc1ccccc1)N1CCCN(c2c(Cl)cncc2Cl)CC1 | 20.4 | 26.8 | 11.1 | 20.9 | 32.0*
CO[C@H]1/C=C/OC2(C)Oc3c(C)c(O)c4c(c3C2=O)C2(C=C(NC(=O)/C(C)=C\C=C\[C@H](C)[C@H](O)[C@@H](C)[C@@H](O)[C@@H](C)[C@H](OC(C)=O)C1C)C4=O)OCC(=O)O2 (some centres not stated) | 60.2* | -36.0 | 6.0 | 22.7 | -48.9
Cc1ccc(CNc2nc3c(-c4ccc(C)cc4)nnn3c3ccccc23)cc1 | 4.7 | 3.7 | -1.2 | -3.9 | -0.3
COc1ccc2c(CCNC(=O)CSc3nnnn3-c3ccccc3OC)c[nH]c2c1 | -3.3 | -54.0 | -6.7 | 0.5 | -13.7
COc1ccccc1CN(C(=O)c1ccco1)C(C(=O)NC1CCCC1)c1ccc(C(C)C)cc1 (configuration not stated) | 2.3 | 1.8 | 11.7 | 10.2 | 35.1*
NS(=O)(=O)c1ccc(CCNC(=O)CSc2nc3ccccc3c(=O)n2Cc2ccc3c(c2)OCO3)cc1 | 27.2 | 52.7* | 12.3 | 5.8 | 22.7
